The source of these data is ChEMBL document CHEMBL3988442, “University of Dundee, Small-Polar-MMV Screening Library” (2021).

For some assays here: Measured potencies and affinities stand elsewhere.

What all share (set-up): scale not given: direction of the effect not stated beside the values
The target in assay [1] is Protein translocase subunit SecA (Escherichia coli (strain K12)) (UniProt P10408). As to the kind of experiment: Assay to Identify E. coli SecA ATPase Inhibitors. It is filed as functional. The following applies: 30 µM.
For assay [2], the target named is T1, Ubiquitin-activating enzyme e1, putative (Leishmania donovani (strain BPK282A1)) (UniProt E9BSI1).
T1 sequence (whole entry): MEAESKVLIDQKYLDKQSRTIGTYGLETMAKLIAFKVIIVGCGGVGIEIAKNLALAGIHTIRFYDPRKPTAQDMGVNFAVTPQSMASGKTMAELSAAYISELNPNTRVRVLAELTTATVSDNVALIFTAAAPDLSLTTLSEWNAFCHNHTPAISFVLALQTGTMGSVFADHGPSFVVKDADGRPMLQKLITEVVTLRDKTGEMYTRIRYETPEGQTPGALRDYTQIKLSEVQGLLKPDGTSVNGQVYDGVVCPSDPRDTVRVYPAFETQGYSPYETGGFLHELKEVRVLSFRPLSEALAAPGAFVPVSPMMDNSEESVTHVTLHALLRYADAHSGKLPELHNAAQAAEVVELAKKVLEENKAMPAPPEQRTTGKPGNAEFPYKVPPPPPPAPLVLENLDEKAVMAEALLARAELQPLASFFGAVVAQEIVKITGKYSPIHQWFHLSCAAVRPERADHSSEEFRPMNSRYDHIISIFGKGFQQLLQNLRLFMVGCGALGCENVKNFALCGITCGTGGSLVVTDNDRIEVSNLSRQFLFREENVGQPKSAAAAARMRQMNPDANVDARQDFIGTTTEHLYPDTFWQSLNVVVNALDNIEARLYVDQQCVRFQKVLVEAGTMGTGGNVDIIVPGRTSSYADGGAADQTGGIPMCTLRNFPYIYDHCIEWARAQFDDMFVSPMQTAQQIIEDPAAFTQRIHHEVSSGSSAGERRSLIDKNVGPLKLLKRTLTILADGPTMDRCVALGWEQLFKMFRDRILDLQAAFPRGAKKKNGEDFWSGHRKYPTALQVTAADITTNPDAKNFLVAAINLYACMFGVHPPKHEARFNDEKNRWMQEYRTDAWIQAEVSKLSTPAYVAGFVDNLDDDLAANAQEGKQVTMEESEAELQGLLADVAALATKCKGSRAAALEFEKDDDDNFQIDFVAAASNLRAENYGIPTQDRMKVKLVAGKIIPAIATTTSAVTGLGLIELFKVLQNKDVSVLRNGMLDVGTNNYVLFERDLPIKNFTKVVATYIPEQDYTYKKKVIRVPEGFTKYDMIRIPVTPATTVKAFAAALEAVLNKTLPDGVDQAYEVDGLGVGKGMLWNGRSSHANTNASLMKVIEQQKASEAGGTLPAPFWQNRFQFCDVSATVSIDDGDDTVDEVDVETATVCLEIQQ
As to the kind of experiment: Leishmania donovani Ubiquitin Activating Enzyme (LdE1). The following applies: 30 µM. The format is functional.

Assay [3] has as its target Sialic acid-binding Ig-like lectin 9 (Homo sapiens) (UniProt Q9Y336). Briefly: Hs-Siglec9 ALPHAscreen SOP 20170721. Particulars: 10 µM. For orientation: In Alpha technology, singlet oxygen from a donor bead excites a nearby acceptor bead.
The next assay deals with Trypanosoma cruzi. Briefly: Trypanosoma cruzi phosphomannomutase and mannose-1-phosphate guanylyltransferase assay. The format is functional. Particulars: 10 µM.
The target in assay [4] is T2, Arginase-2, mitochondrial (Homo sapiens) (UniProt P78540).
T2 sequence (whole entry): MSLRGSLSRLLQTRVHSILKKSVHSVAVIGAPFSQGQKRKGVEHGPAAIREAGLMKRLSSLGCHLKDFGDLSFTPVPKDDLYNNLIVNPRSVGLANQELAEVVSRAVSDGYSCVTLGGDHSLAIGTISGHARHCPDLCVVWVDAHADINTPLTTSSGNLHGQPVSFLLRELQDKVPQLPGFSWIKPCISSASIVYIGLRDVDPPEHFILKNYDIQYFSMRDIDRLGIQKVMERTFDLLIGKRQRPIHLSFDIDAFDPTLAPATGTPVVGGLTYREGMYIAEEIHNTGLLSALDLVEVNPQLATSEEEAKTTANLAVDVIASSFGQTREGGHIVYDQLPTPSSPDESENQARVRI
As to the kind of experiment: in vitro enzyme assay to detect the production of urea directly proportional to the activity of Arginase II. Note: in the data most compounds retested in dose-response had high values. It is filed as functional. Particulars: 33.3 µM.

Assay [5] deals with T3, Proteasome subunit beta (Trypanosoma cruzi) (UniProt O96673).
T3 sequence (whole entry): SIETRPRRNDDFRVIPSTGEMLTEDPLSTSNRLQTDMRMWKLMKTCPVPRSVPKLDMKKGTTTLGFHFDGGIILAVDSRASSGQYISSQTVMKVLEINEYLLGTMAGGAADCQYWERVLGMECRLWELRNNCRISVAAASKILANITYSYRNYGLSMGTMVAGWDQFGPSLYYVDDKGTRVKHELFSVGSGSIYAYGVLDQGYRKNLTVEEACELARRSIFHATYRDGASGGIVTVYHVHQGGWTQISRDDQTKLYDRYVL
As to the kind of experiment: Trypanosoma cruzi proteasome chymotrypsin-like activity (TcProtChymo) assay. Note: in the data most compounds retested in dose-response had high values. It is filed as functional. The following applies: 9.37 µM.

For another assay, the species on record is Homo sapiens. Briefly: To identify inhibition of the IFN signalling (Jak-Stat) pathway via expression of an eGFP reporter gene under the control of an IFN-stimulated response element (ISRE) containing MxA promoter. It is filed as functional. Particulars: 30 µM.
Assay [6] concerns the target T4, Tyrosyl-tRNA synthetase, putative (Trypanosoma cruzi (strain CL Brener)) (UniProt Q4DSP6).
T4 sequence (whole entry): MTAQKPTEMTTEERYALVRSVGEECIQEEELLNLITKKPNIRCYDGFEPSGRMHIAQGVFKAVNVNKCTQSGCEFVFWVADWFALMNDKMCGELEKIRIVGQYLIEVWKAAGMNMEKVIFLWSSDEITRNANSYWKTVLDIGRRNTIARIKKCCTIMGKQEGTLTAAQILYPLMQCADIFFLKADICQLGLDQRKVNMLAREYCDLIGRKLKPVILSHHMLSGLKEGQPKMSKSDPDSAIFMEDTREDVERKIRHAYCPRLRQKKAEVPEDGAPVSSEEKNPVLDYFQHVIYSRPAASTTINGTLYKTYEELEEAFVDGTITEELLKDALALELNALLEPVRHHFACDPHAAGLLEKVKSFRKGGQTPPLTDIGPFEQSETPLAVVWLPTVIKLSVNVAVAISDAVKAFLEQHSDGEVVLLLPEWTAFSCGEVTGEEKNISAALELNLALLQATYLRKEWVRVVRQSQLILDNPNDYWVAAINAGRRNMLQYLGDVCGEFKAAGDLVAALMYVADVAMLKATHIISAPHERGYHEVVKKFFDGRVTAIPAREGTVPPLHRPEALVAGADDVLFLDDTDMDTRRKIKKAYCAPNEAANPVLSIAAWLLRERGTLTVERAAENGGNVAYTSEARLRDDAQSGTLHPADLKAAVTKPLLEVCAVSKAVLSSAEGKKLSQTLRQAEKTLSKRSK
As to the kind of experiment: Trypanosoma cruzi tyrosyl tRNA synthetase (TcYRS) _High Tyrosine SOP. Note: in the data most compounds retested in dose-response had high values. It is filed as functional. The following applies: 30 µM.

Assay [7] addresses T4, Tyrosyl-tRNA synthetase, putative (Trypanosoma cruzi (strain CL Brener)). As to the kind of experiment: Trypanosoma cruzi tyrosyl tRNA synthetase (TcYRS) SOP. It is filed as functional. Particulars: 30 µM.
The target of assay [8] is Chromo domain-containing protein 1 (Saccharomyces cerevisiae (strain ATCC 204508 / S288c) (Baker's yeast)) (UniProt P32657). As to the kind of experiment: ScCHD-1 Enzyme Inhibition Assay. Note: in the data most compounds retested in dose-response had high values. It is filed as functional. The following applies: 30 µM.
Chain of Chromo domain-containing protein 1 (Saccharomyces cerevisiae (strain ATCC 204508 / S288c) (Baker's yeast)) (P32657 whole entry, the tested form may be a part): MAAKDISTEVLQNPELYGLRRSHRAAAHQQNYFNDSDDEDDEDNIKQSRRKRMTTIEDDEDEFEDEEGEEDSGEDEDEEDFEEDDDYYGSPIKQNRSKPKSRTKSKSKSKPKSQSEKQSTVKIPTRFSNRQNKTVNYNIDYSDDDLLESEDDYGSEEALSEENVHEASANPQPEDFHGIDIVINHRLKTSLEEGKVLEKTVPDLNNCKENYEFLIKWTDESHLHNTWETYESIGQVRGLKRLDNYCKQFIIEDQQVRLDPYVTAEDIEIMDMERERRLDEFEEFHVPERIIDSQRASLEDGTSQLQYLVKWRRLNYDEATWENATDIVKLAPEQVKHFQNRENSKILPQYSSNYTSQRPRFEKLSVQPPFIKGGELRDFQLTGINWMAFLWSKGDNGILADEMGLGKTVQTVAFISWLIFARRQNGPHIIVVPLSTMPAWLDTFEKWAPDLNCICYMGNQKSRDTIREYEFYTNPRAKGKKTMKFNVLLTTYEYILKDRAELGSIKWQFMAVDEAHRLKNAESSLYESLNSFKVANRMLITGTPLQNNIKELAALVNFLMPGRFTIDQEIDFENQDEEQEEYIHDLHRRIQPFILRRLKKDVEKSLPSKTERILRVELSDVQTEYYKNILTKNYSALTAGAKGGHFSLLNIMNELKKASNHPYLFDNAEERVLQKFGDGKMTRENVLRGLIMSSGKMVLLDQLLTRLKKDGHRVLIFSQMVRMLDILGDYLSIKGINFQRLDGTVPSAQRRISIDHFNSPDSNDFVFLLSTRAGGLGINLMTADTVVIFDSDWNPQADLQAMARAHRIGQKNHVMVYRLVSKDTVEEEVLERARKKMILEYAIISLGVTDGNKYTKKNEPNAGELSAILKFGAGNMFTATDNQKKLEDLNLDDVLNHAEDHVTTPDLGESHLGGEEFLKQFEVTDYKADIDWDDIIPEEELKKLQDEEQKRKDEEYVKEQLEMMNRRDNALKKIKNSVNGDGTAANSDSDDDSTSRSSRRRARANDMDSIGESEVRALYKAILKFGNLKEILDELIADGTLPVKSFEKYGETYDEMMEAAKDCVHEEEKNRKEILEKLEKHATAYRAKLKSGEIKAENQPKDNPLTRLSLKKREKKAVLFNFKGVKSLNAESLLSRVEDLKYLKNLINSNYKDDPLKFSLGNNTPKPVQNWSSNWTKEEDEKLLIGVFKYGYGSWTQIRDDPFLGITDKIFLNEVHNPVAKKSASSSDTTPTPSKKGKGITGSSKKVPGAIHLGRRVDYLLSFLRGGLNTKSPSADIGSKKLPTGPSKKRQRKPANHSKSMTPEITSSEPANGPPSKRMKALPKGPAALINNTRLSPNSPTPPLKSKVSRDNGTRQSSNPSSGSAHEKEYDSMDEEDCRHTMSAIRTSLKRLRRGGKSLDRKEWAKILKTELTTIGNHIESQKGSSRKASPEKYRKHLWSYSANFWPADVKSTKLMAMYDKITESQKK

Chain of Sialic acid-binding Ig-like lectin 9 (Homo sapiens) (Q9Y336 whole entry): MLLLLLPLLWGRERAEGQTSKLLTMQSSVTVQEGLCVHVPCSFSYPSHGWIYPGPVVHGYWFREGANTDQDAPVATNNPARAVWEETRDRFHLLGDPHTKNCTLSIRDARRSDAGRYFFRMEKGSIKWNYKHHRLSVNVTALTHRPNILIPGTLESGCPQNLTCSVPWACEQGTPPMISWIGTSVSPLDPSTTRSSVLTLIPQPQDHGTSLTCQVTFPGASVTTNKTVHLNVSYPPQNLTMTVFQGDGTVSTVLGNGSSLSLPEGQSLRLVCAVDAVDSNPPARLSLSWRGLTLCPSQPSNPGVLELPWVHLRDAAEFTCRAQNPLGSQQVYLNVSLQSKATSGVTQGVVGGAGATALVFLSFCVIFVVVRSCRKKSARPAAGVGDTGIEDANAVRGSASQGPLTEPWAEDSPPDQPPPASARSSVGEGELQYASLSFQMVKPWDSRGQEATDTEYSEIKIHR
Chain of Protein translocase subunit SecA (Escherichia coli (strain K12)) (P10408 whole entry): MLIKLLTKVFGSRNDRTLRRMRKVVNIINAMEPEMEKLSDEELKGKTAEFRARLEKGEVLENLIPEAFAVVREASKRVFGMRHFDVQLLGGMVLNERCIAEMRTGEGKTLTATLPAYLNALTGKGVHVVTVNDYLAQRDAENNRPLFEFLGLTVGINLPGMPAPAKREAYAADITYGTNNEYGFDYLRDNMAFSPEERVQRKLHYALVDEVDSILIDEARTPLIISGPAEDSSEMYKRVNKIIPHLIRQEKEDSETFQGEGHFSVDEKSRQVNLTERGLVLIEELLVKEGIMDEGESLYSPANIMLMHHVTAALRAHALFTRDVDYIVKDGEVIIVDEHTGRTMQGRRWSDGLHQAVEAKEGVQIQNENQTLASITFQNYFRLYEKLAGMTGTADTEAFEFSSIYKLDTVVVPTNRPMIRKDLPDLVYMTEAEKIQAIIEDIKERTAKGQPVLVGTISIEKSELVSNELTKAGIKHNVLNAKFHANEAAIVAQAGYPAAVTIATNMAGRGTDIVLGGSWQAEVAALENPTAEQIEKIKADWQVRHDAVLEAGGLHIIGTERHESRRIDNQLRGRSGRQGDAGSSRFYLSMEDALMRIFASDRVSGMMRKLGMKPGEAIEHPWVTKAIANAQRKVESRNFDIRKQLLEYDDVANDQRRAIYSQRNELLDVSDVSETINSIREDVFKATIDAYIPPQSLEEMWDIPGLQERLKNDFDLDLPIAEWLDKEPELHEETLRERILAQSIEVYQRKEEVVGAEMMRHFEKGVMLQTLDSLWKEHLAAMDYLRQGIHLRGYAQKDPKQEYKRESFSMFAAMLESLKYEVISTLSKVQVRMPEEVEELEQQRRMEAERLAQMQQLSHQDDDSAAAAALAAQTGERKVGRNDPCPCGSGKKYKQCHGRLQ

In the case of `O=C(c1ccco1)N1CCC2(CCC(=O)N2Cc2cccc(F)c2)CC1`, the Percent Effect in [1] is -1.47%; in assay [2], 14.3%; in [3], 3%; with Trypanosoma cruzi, -1.31%; in assay [4] it was 0%; in assay [5], 6.09%. Further, the Percent Effect is -5.56% in the assay listed under Homo sapiens, 5.8% in [6], 10% in assay [7] and -5.07% in [8].

As for `CCCNC(=O)c1cc2c(c3ccccc3n2C)n1C(=O)N(C)C`, the Percent Effect in [1] was -4.26%; in assay [2] it was -1.3%; in assay [3], 2.88%; with Trypanosoma cruzi, -5.16%; in [4], 1.22%; in assay [5], 9.62%. Moreover, the Percent Effect in the assay listed under Homo sapiens is -12.8%; in assay [6], 2.63%; in assay [7] it was 5.13%; in [8], -7.15%.

For the compound `Cn1cnc2c1CCN(Cc1cccc(C(N)=O)c1)C2`, the Percent Effect in assay [1] was -3.09%; in assay [2], 7.69%; in assay [3], 3.32%; with Trypanosoma cruzi, 0.657%; in [4], 2.87%; in [5], -3.67%. The Percent Effect in the assay listed under Homo sapiens was 7.29%; in assay [6] it was -0.478%; in assay [7] it was 13.2%; in [8] it was 4.07%.

With `Cc1cncc(C2CCCN(C(=O)c3cccn3C)C2)n1` (stereo not given), the Percent Effect was -1.26% in assay [1]; 17.3% in assay [2]; -0.809% in [3]; 1.97% in the assay with Trypanosoma cruzi; 1.33% in [4]; 13.3% in assay [5]. Moreover, the Percent Effect in the assay filed under Homo sapiens is -5.79%; in assay [6] it was 7.41%; in assay [7], 12.5%; in [8], -25%.

`CC(C)NC(=O)C(c1ccccc1)N1CCn2c(nnc2C2CC2)C1` (stereo not given): the Percent Effect was -3.99% in [1]; 15.4% in assay [2]; -10.1% in assay [3]; 7.61% in the assay on Trypanosoma cruzi; -2.87% in [4]; 4.86% in assay [5]. Also, the Percent Effect in the assay filed under Homo sapiens is 4.59%; in assay [6] it was 3.35%; in assay [7] it was 20.5%; in [8], -5.56%.

With `Cc1cccnc1CNCC1(O)CCCN(Cc2ccc(F)cc2)C1=O` (stereo not given), the Percent Effect in [1] was -5.67%; in [2], 8.11%; in [3] it was 19.1%; with Trypanosoma cruzi, 9.41%; in [4] it was 29.7%; in [5], -0.514%. Also, the Percent Effect in the assay listed under Homo sapiens is 5.17%; in [6], 15.4%; in assay [7], 29.3%; in assay [8], -3.8%.

`Cc1noc(C(C)C)c1C(=O)NCCCN1CCCC1`: the Percent Effect in assay [1] was -2.44%; in assay [2], 26%; in assay [3], 0.986%; in the assay with Trypanosoma cruzi it was 1.12%; in assay [4] it was -3.48%; in [5] it was 12.1%. In addition, the Percent Effect in the assay filed under Homo sapiens is 8.55%; in assay [6] it was 7.84%; in assay [7], 30.6%; in [8], -13.2%.

For the compound `COc1ccccc1CCN(C)C(=O)NC(C)c1nncn1C` (stereo not given), the Percent Effect is -6.85% in assay [1]; 10.7% in assay [2]; 12.9% in assay [3]; -1.21% in the assay on Trypanosoma cruzi; 0% in assay [4]; 16.2% in [5]. In addition, the Percent Effect was -2.26% in the assay listed under Homo sapiens, 2.63% in [6], 5.13% in assay [7] and -8.54% in assay [8].

On to `COc1ccc(CNC(=O)N2CCC(Cc3cnn(C)c3)C2)cc1C` (stereo not given), for which the Percent Effect in assay [1] was -1.91%; in assay [2], 7.69%; in assay [3] it was -4.56%; in the assay on Trypanosoma cruzi, 8.36%; in [4] it was 4.92%; in [5], 11.2%. Besides, the Percent Effect was 10.9% in the assay listed under Homo sapiens, 0.478% in [6], 13.2% in assay [7] and -4.08% in assay [8].

On to `Cc1cnc(CN2CCCC2c2noc(C)n2)cn1` (stereo not given), for which the Percent Effect is -3.01% in assay [1]; -2.67% in [2]; -1.58% in [3]; 0.602% in the assay with Trypanosoma cruzi; 0.444% in assay [4]; 14.5% in assay [5]. Moreover, the Percent Effect in the assay listed under Homo sapiens was -11.3%; in assay [6] it was 11.1%; in assay [7] it was 12.8%; in assay [8], -6.87%.

As for `CN(C)CC(=O)N1CCC2(CC1)COC(COc1ccccn1)C2` (stereo not given), the Percent Effect in [1] was -4.97%; in assay [2] it was 6.49%; in assay [3], -5.49%; in the assay on Trypanosoma cruzi it was 2.82%; in assay [4], -4.86%; in assay [5], 12.3%. The Percent Effect is -11.4% in the assay filed under Homo sapiens, 5.79% in assay [6], 12.8% in [7] and -0.892% in [8].
